The values that follow come from ChEMBL document CHEMBL4513216, “Probing the Open Global Health Chemical Diversity Library for Multistage-Active Starting Points for Next-Generation Antimalarials” (ACS Infect Dis, 2020).

Screen size: about 69,000 compounds; about 8,600 (12%) showed an effect of 50% or more. Only a selection was taken, and strong results are over-represented in it overall.

The assay has as its system Plasmodium berghei. Description: Screen against P. berghei liver stage (PbLuc), transformed with Luciferase, at 10uM. Particulars: tested at 10 uM. The format is functional, HepG2.
For `Cc1ccccc1C1(CNC(=O)NCCc2nnc3n2CCC3)CC1`, the INHIBITION was -25.3%.
For `Fc1ccc(-c2nc(CN3CCCCC3Cn3cncn3)co2)cc1` (configuration not stated) the value was -0.113%; for `O=C(c1cc(C2CC2)[nH]n1)N1CCN(Cc2ccccc2)CC1`, -26.6%; for `CCC(C)C(=O)NCCc1nc(C(F)(F)F)cs1` (configuration not stated), 5.42%.
For `CCc1cc(NCC(O)CN2CCCCC2)ncn1` (configuration not stated) the value was 27.4%; for `c1ccc(CNc2ccccc2N2CCCC2)nc1`, 74.8%; for `CCc1nc2ccccc2c(=O)n1CC1(O)CCN(C(=O)COC)CC1`, 7.52%.
The figure for `N#Cc1ccc(NCc2cccnc2N2CCC(C(N)=O)CC2)cn1` is 57.3%; for `Cc1ccoc1C(=O)NC1CCN(Cc2csc3c(F)cccc23)CC1` it is 87.4%; for `CCN1CC(C(=O)NC(C)(C)C(=O)OC)CC1=O` (configuration not stated) it is -10.3%.
With `c1cnnc(N2CCCC2CNc2ncnc3sccc23)c1` (configuration not stated), the INHIBITION is listed as -19.6%.
As for `c1coc(CN2CC[C@H]3O[C@@H](COCC4CC4)CC[C@H]32)c1`, the INHIBITION was found to be 53.9%.
For `Cc1occc1C(=O)N1C[C@@H]2[C@@H](C1)OCC(=O)N2Cc1cccnc1` the value was -6.23%; for `Cc1nc(N2CCCC2)nc2c1CN(C(=O)N(C)C)CC2`, 37.1%.
For `O=C(CCN1C(=O)CCC1=O)Nc1ccc(OCC(F)(F)F)nc1` the value was 39.4%; for `O=C(NCC1(C(=O)O)CCC1)c1nnn(-c2ccc(F)cc2)c1C1CC1`, 20%; for `Cc1cc(C)n(CC2CN(Cc3cc(C)on3)CCO2)n1` (configuration not stated), 16%.
The figure for `CC(NC(N)=O)C(=O)N(C)Cc1cccc(C(F)(F)F)c1` (configuration not stated) is 12%; for `C[C@@]1(O)CCN(C2CCOCC2)C[C@H]1n1ccc(=O)[nH]c1=O` it is 10.95%.
With `CCc1nc(NCCn2cccn2)c2c(n1)c(C)nn2C`, the INHIBITION is 19.3%.
The figure for `CCC(CO)N(Cc1ccccn1)Cc1c[nH]nc1-c1ccc(F)cc1` (configuration not stated) is 78.9%; for `Cc1[nH]nc2ncc(C(=O)N3CCN(CCC(C)C)CC3)cc12` it is 23.7%.
As to `Cc1ccc2c(n1)N(CC1CC1)CCN(C(=O)NC1CC1)C2`, the INHIBITION was found to be 30.3%.
With `O=C(c1cnccn1)N1CCN2C[C@H](OCc3ccccc3F)C[C@H]2C1`, the INHIBITION is reported as 59.8%.
For `c1csc(CN2CCc3ncnc(C4CCOC4)c3CC2)n1` (configuration not stated) the value was 31.4%; for `Cc1nncn1CCNC(=O)C(C)(C)c1cccc(C(F)(F)F)c1`, -0.758%.
Turning to `COC(=O)COc1nc(C(C)C)no1`, the INHIBITION is 7.25%.
`Cc1ccc(CNC(=O)CN2CCN(CC(O)c3ccco3)CC2)cc1` (configuration not stated): the INHIBITION came out at -1.58%.
The figure for `Cc1ccc(C(=O)N2CCn3c(COCC4CC4)cnc3C2C)nc1` (configuration not stated) is 39.3%; for `CSCC(C)(O)CNS(=O)(=O)Cc1ccc(F)cc1` (configuration not stated) it is 33.7%; for `Clc1cccc(C[C@@H]2NCCC[C@@H]2Nc2ccccc2)c1` it is 86.1%.
For `O=C([C@@H]1C[C@@H]2CCN(Cc3ccc4c(c3)OCO4)C[C@@H]2O1)N1CCCC1` the value was 33.4%.
As to `CCOCC(O)CN1CCN(C(=O)c2ccc3c(c2)COC3)CC1` (configuration not stated), the INHIBITION is reported as 29.7%.
On to `O=C1CCC(=O)N1c1nn(Cc2c(F)cccc2Cl)cc1Cl`, for which the INHIBITION was 24.8%.
On to `Cc1n[nH]c(C)c1CCC(=O)N1CCC(O)(CN2CCN(C)CC2)C1` (configuration not stated), for which the INHIBITION worked out at -15.15%.
The figure for `c1ccc(-c2cccc(-c3ccn(CCN4CCCCC4)n3)c2)nc1` is 48.4%.
For the molecule `CC(Cn1cccn1)NC(=O)NCc1ccoc1` (configuration not stated), the INHIBITION is 15.6%.
The figure for `Cc1cc(C)n(CCC(=O)N2CCC(c3nc(C)no3)CC2)n1` is 47.4%.
For `O=c1[nH]c(NCCO)nc2c1C1(CCCC1)Cc1ccccc1-2` the value was 62.3%; for `CN1CCn2nc(-c3nc4ccccc4n3C)cc2C1`, 36.4%.
For `CCN1CCN(c2nc3cn(-c4cnn(CC)c4)c(=O)c-3c[nH]2)CC1` the value was 36.6%.
`Cc1ccccc1C(=O)NC(C)c1cnn(C)c1` (configuration not stated): the INHIBITION amounted to 40.8%.
For the molecule `NC(=O)C1(c2cnccn2)CCCN1Cc1cccc(Cl)c1` (configuration not stated), the INHIBITION is 15.9%.
For `O=C(Cc1cccs1)N1C[C@@H]2CN(Cc3ccoc3)CCO[C@@H]2C1` the value was 24.1%.
For `COc1ccc(N2CCN(C(=O)COc3c(C)occc3=O)CC2)cc1` the value was -1.99%; for `Cc1cc(C2CCCN2CC(=O)N(CCC#N)c2ccccc2F)on1` (configuration not stated), 26.8%; for `CN(C)S(=O)(=O)N1C[C@H]2CCC[C@@]2(COCc2cccnc2)C1`, -136%.
The figure for `O=C(Nc1ncn(Cc2cccc(Br)c2)n1)C1CCC1` is 37.2%.
Take `CN(Cc1ncc[nH]1)C(=O)C(C)(C)NC(=O)c1cccs1`: the INHIBITION turned out to be 9.79%.
For `CN1CCC(N(Cc2ccco2)S(=O)(=O)c2ccc(Br)cc2Cl)CC1` the value was 61.2%; for `CCOc1ccc(CN2CCN(C(=O)c3cc(C4CC4)[nH]n3)CC2)cc1`, 48.1%; for `CC(NC(=O)NCC(C)(C)C(N)=O)c1nc(-c2ccccc2)cs1` (configuration not stated), 28.6%.
As to `CCc1nn(C)c(Cl)c1CN(CC)Cc1cnn(CC)c1`, the INHIBITION amounted to -21.9%.
For `O=S(=O)(NCCCn1cncn1)c1ccc2c(c1)CCO2` the value was 44.9%; for `COC(=O)CN(C(=O)C(C)c1c(F)cccc1F)c1cccc(C)n1` (configuration not stated), 76%; for `CC(C)Nc1cc(-c2c[nH]nc2C2CCN(C(=O)C3CCC3)C2)ccn1` (configuration not stated), 88.45%.
The figure for `CN(Cc1ccco1)C1COC2(CCN(Cc3nccs3)CC2)C1` (configuration not stated) is 28.3%; for `COc1cccc(C(C(=O)O)N(C)Cc2ccc(C)o2)c1` (configuration not stated) it is 46.7%; for `CCN1CCO[C@]2(CCC[C@H]2COCc2csc(C)n2)C1` it is 52.9%.
The figure for `O=C(Nc1nc2c(s1)CN(S(=O)(=O)C1CC1)CC2)Nc1ccccc1F` is 64.5%; for `COCC(=O)N1CCCC(c2cccc(-n3ccnc3)n2)C1` (configuration not stated) it is 36.7%; for `CN(Cc1ccccc1)C(=O)Cn1nc(N2CCOCC2)ccc1=O` it is -28.7%.
For the molecule `Fc1cnc(N2CC3(CCN(Cc4ccsc4)C3)C2)nc1`, the INHIBITION turned out to be 52%.
The figure for `O=C(c1ccco1)N1CCC2(CC1)CCN(c1ncccn1)CC2` is -7.28%.
For `CCOc1ccc(-n2nnc(C(=O)O)c2-c2ccncc2)cc1` the value was 15%.
For `CN1CCn2c(-c3cccc(F)c3)cnc2C12CCN(CC1CC1)CC2`, the INHIBITION is reported as 8.85%.
Regarding `Clc1ccccc1Cc1noc(CN2CCCC(CN3CCCC3)C2)n1` (configuration not stated), the INHIBITION is 42.8%.
